# PubChem BioAssay (NCI)
# Values joined by “and” are separate entries in the source; they are usually repeats but may differ in a detail not shown here. Identical values can stand only once. The panel holds about 83,000 compounds, 20% with a hit somewhere; the sample as a whole holds those more often.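 The endpoint reported here, percent growth, reads 100 for growth as untreated, 0 for no net growth and -100 for all cells dead.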 Active and inactive are the calls of the source. How the source made its calls: active means growth percent below 10; inactive means the rest.
# How the values were obtained:
# Assay in all cases: NCI-60 one-dose screen, 48 h (100 = growth as untreated, 0 = no growth, -100 = all killed)
# Conditions in all cases: 10 µM unless noted
# SR leukemia = test system: SR leukemia
# RPMI-8226 leukemia = test system: RPMI-8226 leukemia
# OVCAR-8 ovarian = test system: OVCAR-8 ovarian
# OVCAR-5 ovarian = test system: OVCAR-5 ovarian
# OVCAR-4 ovarian = test system: OVCAR-4 ovarian
# SK-OV-3 ovarian = test system: SK-OV-3 ovarian
# IGROV1 ovarian = test system: IGROV1 ovarian
# OVCAR-3 ovarian = test system: OVCAR-3 ovarian
# HS 578T breast = test system: HS 578T breast
# NCI/ADR-RES ovarian = test system: NCI/ADR-RES ovarian
Structure (SMILES),growth (SR leukemia),growth (RPMI-8226 leukemia),growth (OVCAR-8 ovarian),growth (OVCAR-5 ovarian),growth (OVCAR-4 ovarian),growth (SK-OV-3 ovarian),growth (IGROV1 ovarian),growth (OVCAR-3 ovarian),growth (HS 578T breast),growth (NCI/ADR-RES ovarian)
CC1=C(C)C(=O)C(Nc2cccc(C(F)(F)F)c2)=C(Br)C1=O,26.1% (inactive),-10.8% (active),97% (inactive),128% (inactive),81.4% (inactive),86% (inactive),74.8% (inactive),103% (inactive),99.4% (inactive),103% (inactive)
Cc1[nH]c(C(=O)Nc2ccccc2OCc2cccc(C(=O)NC3CCCNC3)c2)c(Cl)c1Cl (configuration not stated),-30.5% (active),-19.1% (active),-44.3% (active),-87.8% (active),-73.4% (active),108% (inactive),-71.3% (active),-85.7% (active),93% (inactive),-2.67% (active)
Cn1c(SCC(=O)c2ccc(F)cc2)nc2ccccc2c1=O,93% (inactive),76.5% (inactive),94.5% (inactive),105% (inactive),79.1% (inactive),95.7% (inactive),88.7% (inactive),104% (inactive),101% (inactive),93.6% (inactive)
CNC(=O)c1cc(Oc2ccc3c(c2)sc2nc(-c4ccc(N(C)C)cc4)cn23)ccn1,13.2% (inactive),6.21% (active),14% (inactive),39.4% (inactive),70.7% (inactive),49.2% (inactive),21.5% (inactive),–,44.1% (inactive),–
CC(C)C(/C=C/c1[nH]ncc1-c1cc(Cl)ccc1O)N1CCOCC1 (configuration not stated),87.9% (inactive),94.5% (inactive),91.9% (inactive),99.4% (inactive),94.3% (inactive),92.8% (inactive),88.6% (inactive),–,83.8% (inactive),–
CC(=O)OC[C@@]12Oc3c(cccc3-c3ccc(O)c4c3O[C@]3(COC(C)=O)C(=C4O)C(=O)C[C@H](C)[C@@H]3OC(C)=O)C(O)=C1C(=O)C[C@H](C)[C@@H]2OC(C)=O,-7.02% (active),-27.1% (active),15% (inactive),27.6% (inactive),5.47% (active),-1.41% (active),26.9% (inactive),11.6% (inactive),-13.6% (active),24.7% (inactive)
O=S(=O)(NCCCNc1nccc(-c2[nH]c(-c3ccccc3)nc2-c2ccc(F)c(O)c2)n1)c1cccc2ccccc12,28.6% (inactive),4.6% (active),54.3% (inactive),146% (inactive),81.9% (inactive),103% (inactive),58.3% (inactive),88.4% (inactive),40.7% (inactive),91.1% (inactive)
Cc1cc(Br)ccc1-n1cc(C#N)c(N)c1C(=O)c1ccc(Br)cc1,89.4% (inactive),106% (inactive),106% (inactive),114% (inactive),114% (inactive),109% (inactive),110% (inactive),115% (inactive),106% (inactive),103% (inactive)
Clc1cccc(/C=N/Nc2nc(N/N=C/c3cccc(Cl)c3)nc(N3CCCCC3)n2)c1,74.6% (inactive),72.4% (inactive),89.2% (inactive),110% (inactive),90.2% (inactive),109% (inactive),105% (inactive),91.4% (inactive),105% (inactive),95.2% (inactive)
CCOC(=O)c1ccc(NC2=CC(=O)C(C)=C(C)C2=O)cc1,50.3% (inactive),66.1% (inactive),83.7% (inactive),104% (inactive),-63% (active),92% (inactive),79.2% (inactive),0.628% (active),94.1% (inactive),65.4% (inactive)
O=C1[C@@H]2Cc3c([nH]c4ccccc34)[C@@H](c3ccc(Cl)cc3)N2C(=O)CN1C1CCN(Cc2ccccc2)CC1,-25.3% (active),18.9% (inactive),43.9% (inactive),90.1% (inactive),49.1% (inactive),80.5% (inactive),29% (inactive),–,65.9% (inactive),–
C/C=C/CC(C)C(O)[C@H](NC(=O)[C@@H]1CCCN1C(=O)[C@](C)(CC)NC(=O)CCCCCCCCC)C(=O)N[C@@](C)(CC)C(=O)N[C@@H](CCC(N)=O)C(=O)N[C@H](CCC(N)=O)C(=O)NC(C)(C)C(=O)NC(C)(C)C(=O)N[C@@H](CCC(N)=O)C(=O)N[C@H](CC(C)C)C(=O)N[C@H](CO)CC(C)C (some centres not stated),12.6% (inactive) and 1.7% (active),50.5% (inactive) and -38.3% (active),42.1% (inactive) and -54.9% (active),71% (inactive) and -92% (active),86.8% (inactive) and 43.1% (inactive),107% (inactive) and 19.3% (inactive),52.1% (inactive) and -14.1% (active),7.49% (active),6.26% (active) and -64.4% (active),71.4% (inactive) and -70.3% (active)
Cc1ccc(-c2cc3nc(C(Cl)Cl)nc(-c4ccc(S(=O)(=O)N(C)C)cc4)n3n2)cc1,68.7% (inactive),86.9% (inactive),65.5% (inactive),106% (inactive),94.3% (inactive),101% (inactive),95% (inactive),108% (inactive),105% (inactive),78.8% (inactive)
O=C(CSc1nc2ccccc2c(=O)n1-c1ccc(Cl)cc1)N/N=C/c1ccc(Oc2ccc(Cl)cc2)cc1,32.9% (inactive),24.7% (inactive),13.4% (inactive),70.6% (inactive),1.7% (active),33.8% (inactive),20.6% (inactive),87.3% (inactive),21.4% (inactive),15.7% (inactive)
O=S(=O)(NCCCNc1nccc(-c2[nH]c(-c3ccccc3)nc2-c2ccc(F)c(O)c2)n1)c1ccccc1,51.5% (inactive),48.9% (inactive),90.2% (inactive),155% (inactive),118% (inactive),121% (inactive),114% (inactive),138% (inactive),116% (inactive),108% (inactive)
COC(=O)CNC(=O)c1cccc(-c2cc(=O)c3c(OC)c(OC)c(OC)cc3o2)c1,85% (inactive),94.8% (inactive),98% (inactive),98.1% (inactive),102% (inactive),118% (inactive),99.1% (inactive),–,99.7% (inactive),–
CC1(C)C=Cc2cc(/C(N)=N/C(N)=N/c3nc4ccccc4s3)ccc2O1,6.81% (active),80.2% (inactive),76.5% (inactive),95.9% (inactive),82.7% (inactive),124% (inactive),52.5% (inactive),103% (inactive),101% (inactive),81.7% (inactive)
CCCN1C=C/C(=C\C(=O)n2ccc3ccccc32)c2ccccc21,55.9% (inactive),69.3% (inactive),95.6% (inactive),87.8% (inactive),49.9% (inactive),70.2% (inactive),59.1% (inactive),87.3% (inactive),101% (inactive),88.7% (inactive)
CCCc1cc2cc(-n3nc(CC)c4c3CC(C)(C)CC4=O)cc(NC3CCC(O)CC3)c2c(=O)[nH]1 (configuration not stated),0.947% (active),12.4% (inactive),21.9% (inactive),35.2% (inactive),64.9% (inactive),27.2% (inactive),25.4% (inactive),46.7% (inactive),16.1% (inactive),39.9% (inactive)
CC1=C(C)C(=O)C(Nc2cccc(C)c2)=C(Br)C1=O,69.3% (inactive),35.8% (inactive),95.7% (inactive),128% (inactive),69.3% (inactive),85.7% (inactive),84.5% (inactive),110% (inactive),96.1% (inactive),98.1% (inactive)
Cn1cc(-c2nc(N)nnc2-c2c[nH]c3ccc(Br)cc23)c2cc(F)ccc21,50% (inactive),80.2% (inactive),96.8% (inactive),110% (inactive),94.5% (inactive),118% (inactive),73% (inactive),99.6% (inactive),96.4% (inactive),89.8% (inactive)
CCN(CC)CCOc1ccc(C(=C(C)c2ccc(OC)cc2)c2ccc(OCCN(CC)CC)cc2)cc1,-37.3% (active),-43.7% (active),10% (active),18.8% (inactive),-24.4% (active),96.4% (inactive),0.0725% (active),-4.04% (active),-21.8% (active),25.3% (inactive)
C#C[C@]1(O)CC[C@H]2[C@@H]3CC=C4c5sc(Nc6ncccc6C)nc5CC[C@]4(C)[C@H]3CC[C@@]21C,-3.26% (active),-36.2% (active),31.1% (inactive),26% (inactive),34.9% (inactive),-37.2% (active),40% (inactive),32.1% (inactive),-16.1% (active),28.1% (inactive)
COC(=O)c1cccc(NC2=C(Cl)C(=O)c3nc(C)ccc3C2=O)c1,18.7% (inactive),3.31% (active),77.4% (inactive),99.8% (inactive),-97.6% (active),87.6% (inactive),-58.1% (active),4.2% (active),102% (inactive),89.7% (inactive)
O=C(/C=C/c1cccc(F)c1)c1cccc(OCCCCOc2cccc(C(=O)/C=C/c3cccc(F)c3)c2)c1,84.8% (inactive),8.56% (active),104% (inactive),99.1% (inactive),106% (inactive),109% (inactive),103% (inactive),105% (inactive),99.3% (inactive),106% (inactive)
CCOC(=O)c1c(NCC(=O)Nc2cccc([N+](=O)[O-])c2)sc(C(C)=O)c1C,0.317% (active),-14.1% (active),-8.65% (active),1.07% (active),4.88% (active),-13.4% (active),22% (inactive),-37.2% (active),-23.9% (active),-28.3% (active)
